Assay outcomes: PubChem BioAssay, National Center for Advancing Translational Sciences (NCATS)
Sm TGR block: blocks Schistosoma mansoni thioredoxin glutathione reductase | purified TGR, DTNB reduction, TNB absorbance 405 nm | Potency, µM (series often up to 114 µM), without a hit: at the top dose activity change, negative = inhibition, actives largely listed as inhibitors | 360,000 compounds, 3% hits | AID 485364; further: potency means the concentration at half of the fitted maximal effect; on the % scale 0 is the no-effect control and ±100 the full control effect; nearly all actives have a fitted effect of over 60% in size
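Kinetic colorimetric format: TGR-catalysed, NADPH-driven DTNB reduction monitored via TNB absorbance. Enzyme dispensed at 20 nM; compound exposure 15 min at room temperature before reaction start.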
SARS PLP yeast: inhibitors of SARS-CoV papain-like protease in yeast; AID 485353; 330,000 compounds, 0.19% hits; S. cerevisiae expressing SARS-CoV PLpro, growth rescue; Potency, µM (highest dose often 32.9 µM), for the others: top-dose activity, positive = growth rescue, usual class: activators; calls by dose curve; further: potency means the concentration at half of the fitted maximal effect; 0% is about no effect; nearly all actives have a fitted effect of over 55% in size
Pf growth 48h: P. falciparum growth inhibition at 48 hours (one generation); P. falciparum luciferase growth in erythrocytes, 48 h; Potency, µM (top dose mostly 28.7 µM), for inactives: at the highest dose activity change, negative = inhibition, usual class: inhibitors; 310,000 compounds, 5.9% hits; AID 504832; further: potency means the concentration at half of the fitted maximal effect; on the % scale 0 is the no-effect control and ±100 the full control effect
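Luciferase-expressing P. falciparum in infected erythrocytes (2% hematocrit, 0.1% parasitemia final) in RPMI 1640/0.5% Albumax were exposed to compound for 48 hours at 37 C, 5% CO2; growth read as luminescence.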
HCV inh: HCV inhibition; AID 651820; 340,000 compounds, 3.4% hits; Huh7.5.1 HCVcc-Cre infection, luciferase reporter, 44 h; Potency, µM (titrated, usually from 41.8 µM), for inactives: at the highest dose activity change, negative = inhibition, actives largely listed as inhibitors; further: potency means the concentration at half of the fitted maximal effect; on the % scale 0 is the no-effect control and ±100 the full control effect
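1,000 cells/well; 4 h culture; + compound; + HCVcc-Cre (~0.5 moi); 44 h; luciferase substrate, RT 15 min; read 15 sec.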
HCMV inh: inhibitors of human cytomegalovirus | activity change, negative = inhibition, % at 57.5 µM | HFF cells, HCMV-luciferase reporter, 72 h; active compounds read low | 410,000 compounds, 4.5% hits; in the data active means activity change below about -60%; inconclusive means no clear call, values can overlap the other calls; inactive means above about -39%; further: on the % scale 0 is the no-effect control and ±100 the full control effect
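Inhibition of viral replication was scored as loss of reporter luminescence in HFFs infected with HCMV-luciferase (MOI 1 PFU/cell) for 72 h; compounds tested at 2 doses, normalized to buffer and Salinomycin controls.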
Pf growth 96h: P. falciparum growth inhibition at 96 hours; P. falciparum luciferase reporter growth, 96 h; Potency, µM (series often up to 28.7 µM), without a hit: top-dose activity change, negative = inhibition, usual class: inhibitors; 320,000 compounds, 6.9% hits; further: potency means the concentration at half of the fitted maximal effect; on the % scale 0 is the no-effect control and ±100 the full control effect
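Delayed-death screen, second-generation endpoint: infected erythrocytes, 2% hematocrit, 0.05% parasitemia final; 96 hours at 37 C, 5% CO2; luciferase detection reagent; luminescence decrease equals reduced growth.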
The depositor's hits bear a star; ? = inconclusive; . = no result shown. The list is not random: actives were taken first. Their share in the collection is about 15%. Unless noted, the call rests on the fitted dose curve; in most records, active means well fitted curve in the direction sought with a large enough effect; inconclusive means small, poorly fitted or top-dose-only effect, or another doubt; inactive means no such curve, though single readings can be large; an effect the other way counts as inactive or inconclusive.

SMILES	Sm TGR block	SARS PLP yeast	Pf growth 48h	HCV inh	HCMV inh	Pf growth 96h
COc1ccc(NC(=O)COC(=O)CN2C(=O)c3ccccc3C2=O)cc1	-3%	1%	1%	6%	-15	8%
O=C(c1cccs1)N1CCCc2cc(NS(=O)(=O)c3ccc(Br)cc3)ccc21	-9%	.	.	.	?	.
Cc1occc1C(=O)NNC(=S)NCc1ccc(Cl)cc1	7%	0%	31%	17%	-69*	18%
Cc1cccc(-c2cccc3nccn23)c1	.	.	.	.	-12	.
O=C(/C=C/c1cccnc1)c1ccc([N+](=O)[O-])cc1	8.9µM*	-20%	1%	20%	149	5%
CC(C)CN1CCN(CC#Cc2ccccc2)CC1CCO (stereo unspecified)	-30%	1%	28%	-5%	37	12µM*
COCc1cccc(-c2csc(C(O)c3cccc(OC)c3)n2)c1 (stereo unspecified)	.	.	.	.	-24	.
O=C(CSc1nc2ccccc2n1CC(=O)N1CCCC1)N1CCN(C(=O)c2ccco2)CC1	-12%	-4%	-16%	7%	-25	6.6µM*
CCOC(=O)C(C)Sc1nc2c(cnn2-c2ccc(C)cc2)c(=O)[nH]1 (stereo unspecified)	0%	4%	-30%	11µM*	-28	?
O=C(CCN1CCN(c2ccccc2F)CC1)Nc1ccc2c(c1)OCO2	-24%	-2%	-5%	?	-23	3.3µM*
COc1ccccc1NC(=O)C1=C(C)Nc2nc(-c3ccco3)nn2C1c1ccccc1F (stereo unspecified)	?	.	.	.	6	.
CCCOc1ccc(-c2nc(C#N)c(N3CCN(CC)CC3)o2)cc1	?	-4%	?	-20%	-29	10µM*
Cc1nc2cc(NCc3ccccc3O)ccc2n1Cc1ccccc1	7%	-1%	?	?	-20	?
COc1ccc(-n2c(=O)c3c(c4cc(OC)ccc4n3C)n(Cc3cccc(OC)c3)c2=O)cc1	1%	.	.	.	2	.
Cc1cccc(/C=C/c2onc(C)c2S(=O)(=O)N2CCC(C(=O)N3CCCCC3)CC2)c1	-23%	-2%	9.3µM*	10µM*	0	?
Cc1ccc2nc(Cl)c3cc(C(=O)NCCCN4CCC(C)CC4)sc3c2c1	0%	.	.	.	5	.
COc1ccc(C(CCNC(C)c2ccccc2)C(C)C)cc1 (stereo unspecified)	-9%	1%	9.3µM*	?	?	9.3µM*
Cc1ccc(S(=O)(=O)N2[C@@H](CO)CO[C@H]2CC(=O)c2cccs2)cc1	.	.	.	.	-16	.
O=C(Nc1ccc(Cl)cn1)c1cccc2ccccc12	-22%	-3%	30%	-21%	11	5%
O=C(O)c1cccnc1SCc1cccc(Br)c1	12%	-3%	1.7µM*	7%	53	-8%
O=C(CSc1ccc([N+](=O)[O-])cn1)Nc1ccccc1N1CCOCC1	-18%	-7%	?	4%	38	4%
O=C(c1ccc(S(=O)(=O)Cc2cc(F)ccc2F)c([N+](=O)[O-])c1)N1CCCC1	?	-13%	-29%	11%	-75*	?
CCN(CC)C(=O)CSc1nc(-c2ccccc2)cc(-c2ccc(OC)cc2)c1C#N	0%	.	.	.	-65*	.
CCCN(CCC)S(=O)(=O)c1ccc2c(c1)N(CC(=O)NC(C)c1ccccc1)C(=O)CS2 (stereo unspecified)	-2%	.	.	.	0	.
CC(C)(C)NC(=O)C(c1cccs1)N(CC1CCCO1)C(=O)c1ccc(-c2ccccc2)[nH]1 (stereo unspecified)	8%	7%	13µM*	?	?	478%
CNc1nc2c(c(=O)n(C)c(=O)n2C)n1CC(O)COc1ccc(OC)cc1 (stereo unspecified)	-2%	.	.	.	-23	.
Cc1ccc(OCC(=O)Nc2cc(C(C)(C)C)on2)cc1C	-18%	1%	5.2µM*	-18%	2	6%
